For 17 molecules, outcome and AC50 results are on record in PubChem BioAssay (EPA / NIEHS).

Assay [1] deals with human Matrix Metalloproteinase-2 (MMP2), MMP2 (gene 4313) (UniProt P08253). In words: NVS_ENZ_hMMP2: NovaScreen (NVS) Enzymatic Assay for human Matrix Metalloproteinase-2 (MMP2) (AID 2283184). The method in brief: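 Cell-free recombinant MMP2 activity with a fluorescent substrate, read 1 h after dosing. Primary screen in duplicate at 25 uM; actives then run in concentration series; loss of signal fitted versus DMSO.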
human Matrix Metalloproteinase-2 (MMP2), MMP2 (gene 4313), sequence (P08253 whole entry, looked up): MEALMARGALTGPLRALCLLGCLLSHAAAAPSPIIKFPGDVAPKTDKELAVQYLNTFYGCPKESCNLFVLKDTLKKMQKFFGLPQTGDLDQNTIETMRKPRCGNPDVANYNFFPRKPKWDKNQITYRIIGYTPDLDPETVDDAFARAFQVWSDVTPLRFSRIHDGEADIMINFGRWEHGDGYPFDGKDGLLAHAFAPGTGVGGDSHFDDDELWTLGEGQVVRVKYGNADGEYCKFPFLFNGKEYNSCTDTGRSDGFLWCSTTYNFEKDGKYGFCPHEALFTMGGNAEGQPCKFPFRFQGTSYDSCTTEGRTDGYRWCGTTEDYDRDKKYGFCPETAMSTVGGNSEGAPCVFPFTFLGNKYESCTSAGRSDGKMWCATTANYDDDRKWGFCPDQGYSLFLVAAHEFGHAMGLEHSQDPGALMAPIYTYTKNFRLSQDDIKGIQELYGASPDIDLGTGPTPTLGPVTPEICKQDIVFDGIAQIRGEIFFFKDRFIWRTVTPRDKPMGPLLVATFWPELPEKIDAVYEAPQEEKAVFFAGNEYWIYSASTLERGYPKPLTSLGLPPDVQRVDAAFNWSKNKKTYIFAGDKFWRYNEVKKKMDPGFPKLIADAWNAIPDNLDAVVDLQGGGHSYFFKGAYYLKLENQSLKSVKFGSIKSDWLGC

The target of assay [2] is human Matrix Metalloproteinase-9 (MMP9), MMP9 (gene 4318) (UniProt P14780). In words: NVS_ENZ_hMMP9: NovaScreen (NVS) Enzymatic Assay for human Matrix Metalloproteinase-9 (MMP9) (AID 2283190).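 Further: cell-free recombinant MMP9 protease activity read by fluorescent substrate signal; active means inhibition seen as loss of fluorescence signal versus DMSO.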 The method in brief:
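Cell-free fluorescence-intensity enzyme activity assay using extracted protein, read 1 h after dosing. Loss of signal versus DMSO baseline indicates inhibition; primary screen in duplicate at 25 uM, actives followed up in concentration series.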

Assay [3] concerns the target Tyrosine-protein phosphatase non-receptor type 13 (Homo sapiens) (UniProt Q12923). In words: NVS_ENZ_hPTPN13: NovaScreen (NVS) Enzymatic Assay for human Protein Tyrosine Phosphatase Non-receptor Type 13 (PTPN13) (AID 2283205). The method in brief: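 Cell-free assay of recombinant human PTPN13 with a fluorescent substrate, product separated by electrophoretic mobility shift and read 0.5 h after dosing. Primary screen at 25 uM in duplicate, then concentration-response up to 50 uM. Loss of signal fitted against DMSO.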

The target in assay [4] is human Matrix Metalloproteinase-3 (MMP3), MMP3 (gene 4314) (UniProt P08254). Description: NVS_ENZ_hMMP3: NovaScreen (NVS) Enzymatic Assay for human Matrix Metalloproteinase-3 (MMP3) (AID 2283185). An outline of the steps:
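Cell-free recombinant human MMP3 activity, fluorescence intensity read 1 h after dosing. Primary screen duplicate at 25 uM, actives retested in concentration series; loss of signal vs DMSO baseline.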

For assay [5], the target named is human Phosphodiesterase 5 (PDE5), PDE5A (gene 8654) (UniProt O76074). Description: NVS_ENZ_hPDE5: NovaScreen (NVS) Enzymatic Assay for human Phosphodiesterase 5 (PDE5) (AID 2283194). The method in brief: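 Recombinant human PDE5 with specific substrate, read 1 h after dosing by fluorescence with electrophoretic mobility-shift separation of substrate and product. Initial single-concentration duplicate screen at 25 uM, actives followed in concentration series; loss of activity versus DMSO.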

Assay [6] has as its target human Phosphodiesterase 10 (PDE10), PDE10A (gene 10846) (UniProt Q9Y233). Description: NVS_ENZ_hPDE10: NovaScreen (NVS) Enzymatic Assay for human Phosphodiesterase 10 (PDE10) (AID 2283195). An outline of the steps: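 Recombinant human PDE10 with fluorescent substrate, 1 h, product separated by electrophoretic mobility shift. Loss of enzyme activity fitted against DMSO; initial screen 25 uM in duplicate, actives run to 50 uM maximum.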

In assay [7] the target is human Phosphoinositide 3-kinase alpha (PI3Ka), PIK3CA (gene 5290) (UniProt P42336). In words: NVS_ENZ_hPI3Ka: NovaScreen (NVS) Enzymatic Assay for human Phosphoinositide 3-kinase alpha (PI3Ka) (AID 2283196). An outline of the steps:
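Enzyme activity as fluorescence after mobility-shift separation of substrate and product, 1 h reaction, recombinant human PI3Kα; concentration-response to 50 uM max for chemicals passing a 25 uM duplicate screen.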

The target in assay [8] is Tyrosine-protein phosphatase non-receptor type 12 (Homo sapiens) (UniProt Q05209). In words: NVS_ENZ_hPTPN12: NovaScreen (NVS) Enzymatic Assay for human Protein Tyrosine Phosphatase Non-receptor Type 12 (PTPN12) (AID 2283204). The method in brief: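 Single-concentration duplicates (25 uM) preceded singleton concentration-response up to 50 uM for chemicals passing threshold. Cell-free recombinant PTPN12 activity was read 1.33 h after dosing via fluorescence after mobility-shift separation; loss of signal versus DMSO.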
Tyrosine-protein phosphatase non-receptor type 12 (Homo sapiens), sequence (Q05209 whole entry, looked up): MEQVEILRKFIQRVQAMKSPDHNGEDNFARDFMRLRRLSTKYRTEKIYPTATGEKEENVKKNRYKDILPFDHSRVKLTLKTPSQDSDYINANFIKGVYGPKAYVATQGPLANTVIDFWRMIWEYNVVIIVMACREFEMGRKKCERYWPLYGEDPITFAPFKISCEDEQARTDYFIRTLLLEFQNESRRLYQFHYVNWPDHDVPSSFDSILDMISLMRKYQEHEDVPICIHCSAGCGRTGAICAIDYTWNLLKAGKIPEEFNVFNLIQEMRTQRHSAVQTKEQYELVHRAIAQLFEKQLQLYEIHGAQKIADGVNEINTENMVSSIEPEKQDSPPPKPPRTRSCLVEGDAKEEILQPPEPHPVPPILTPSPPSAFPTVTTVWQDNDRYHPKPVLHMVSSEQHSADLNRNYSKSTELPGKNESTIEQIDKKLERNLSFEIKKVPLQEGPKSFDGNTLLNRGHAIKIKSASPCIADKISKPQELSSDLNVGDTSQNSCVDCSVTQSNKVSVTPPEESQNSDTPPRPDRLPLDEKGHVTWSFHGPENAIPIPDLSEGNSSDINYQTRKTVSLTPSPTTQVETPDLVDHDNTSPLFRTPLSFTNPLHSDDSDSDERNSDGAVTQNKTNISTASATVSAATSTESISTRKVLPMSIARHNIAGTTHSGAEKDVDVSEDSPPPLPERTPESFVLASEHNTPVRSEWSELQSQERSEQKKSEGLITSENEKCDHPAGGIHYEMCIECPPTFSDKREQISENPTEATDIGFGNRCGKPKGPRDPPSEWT

Assay [9] addresses human Mitogen- and Stress-activated Protein Kinase-1 (Msk1), RPS6KA5 (gene 9252) (UniProt O75582). Description: NVS_ENZ_hMsk1: NovaScreen (NVS) Enzymatic Assay for human Mitogen- and Stress-activated Protein Kinase-1 (Msk1) (AID 2283187). The method in brief:
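Recombinant kinase with fluorescent substrate; product separated by electrophoretic mobility shift, read 1 h after dosing. Screened in duplicate at 25 uM; hits (e.g. ≥30% inhibition) tested in concentration–response up to 50 uM. DMSO baseline.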

Assay [10] deals with cAMP-dependent protein kinase catalytic subunit alpha (Homo sapiens) (UniProt P17612). In words: NVS_ENZ_hPKA: NovaScreen (NVS) Enzymatic Assay for human Protein Kinase A (PKA) (AID 2283192). The method in brief:
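Recombinant human PKA with specific fluorescent substrate, product separated by electrophoretic mobility shift, read 1 h after dosing. Primary screen at 25 uM in duplicate; actives then run in concentration-response up to 50 uM, activity relative to DMSO.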

For assay [11], the target named is Tyrosine-protein phosphatase non-receptor type 11 (Homo sapiens) (UniProt Q06124). In words: NVS_ENZ_hPTPN11: NovaScreen (NVS) Enzymatic Assay for human Protein Tyrosine Phosphatase Non-receptor Type 11 (PTPN11) (AID 2283202). The method in brief: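 Recombinant human PTPN11 activity on a fluorescent substrate, with substrate/product separated by electrophoretic mobility shift; read 0.5 h after dosing, loss of signal vs DMSO. Duplicate 25 uM screen, then concentration-response up to 50 uM.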
Tyrosine-protein phosphatase non-receptor type 11 (Homo sapiens), sequence (Q06124 whole entry, looked up): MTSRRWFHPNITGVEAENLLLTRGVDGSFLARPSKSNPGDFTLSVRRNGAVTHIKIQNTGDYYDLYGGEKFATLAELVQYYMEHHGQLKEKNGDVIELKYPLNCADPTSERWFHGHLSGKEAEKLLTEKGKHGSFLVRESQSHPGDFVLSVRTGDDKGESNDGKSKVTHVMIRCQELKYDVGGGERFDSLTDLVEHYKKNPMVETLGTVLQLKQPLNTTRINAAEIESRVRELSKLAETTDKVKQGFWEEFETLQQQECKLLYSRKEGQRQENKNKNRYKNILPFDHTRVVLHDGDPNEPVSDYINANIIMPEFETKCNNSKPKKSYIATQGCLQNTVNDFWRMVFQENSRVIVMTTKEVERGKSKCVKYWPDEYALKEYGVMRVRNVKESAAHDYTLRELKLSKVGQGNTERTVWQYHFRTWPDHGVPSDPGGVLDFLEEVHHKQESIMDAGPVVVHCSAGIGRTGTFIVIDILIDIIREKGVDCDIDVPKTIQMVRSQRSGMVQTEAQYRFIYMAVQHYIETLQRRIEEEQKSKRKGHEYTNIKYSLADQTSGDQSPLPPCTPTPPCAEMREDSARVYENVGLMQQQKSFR

Assay [12] deals with Tyrosine-protein phosphatase non-receptor type 14 (Homo sapiens) (UniProt Q15678). In words: NVS_ENZ_hPTPN14: NovaScreen (NVS) Enzymatic Assay for human Protein Tyrosine Phosphatase Non-receptor Type 14 (PTPN14) (AID 2283206). An outline of the steps: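 Cell-free recombinant human PTPN14 with fluorescent substrate, read 0.5 h after dosing by fluorescence and electrophoretic mobility shift separating substrate from product. Primary screen at 25 uM in duplicate; hits run to 50 uM maximum; loss of signal versus DMSO.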

The target in assay [13] is human Protein Tyrosine Phosphatase Non-receptor Type 9 (PTPN9), PTPN9 (gene 5780) (UniProt P43378). In words: NVS_ENZ_hPTPN9: NovaScreen (NVS) Enzymatic Assay for human Protein Tyrosine Phosphatase Non-receptor Type 9 (PTPN9) (AID 2283209). The method in brief:
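Sf9-expressed enzyme in a cell-free assay, fluorescence read 1.33 h after dosing with mobility-shift separation of substrate and product. Tested at 25 uM in duplicate, then up to 50 uM; signal loss versus DMSO.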

The target in assay [14] is human Protein Tyrosine Phosphatase Non-receptor Type 6 (PTPN6), PTPN6 (gene 5777) (UniProt P29350). Description: NVS_ENZ_hPTPN6: NovaScreen (NVS) Enzymatic Assay for human Protein Tyrosine Phosphatase Non-receptor Type 6 (PTPN6) (AID 2283210). The method in brief: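 Cell-free assay with recombinant PTPN6 expressed in SF9 cells, fluorescent substrate, product separated from substrate by electrophoretic mobility shift; read 1.33 hours after dosing. Primary screen in duplicate at 25 uM, actives retested in concentration series; DMSO baseline.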
human Protein Tyrosine Phosphatase Non-receptor Type 6 (PTPN6), PTPN6 (gene 5777), sequence (P29350 whole entry, looked up): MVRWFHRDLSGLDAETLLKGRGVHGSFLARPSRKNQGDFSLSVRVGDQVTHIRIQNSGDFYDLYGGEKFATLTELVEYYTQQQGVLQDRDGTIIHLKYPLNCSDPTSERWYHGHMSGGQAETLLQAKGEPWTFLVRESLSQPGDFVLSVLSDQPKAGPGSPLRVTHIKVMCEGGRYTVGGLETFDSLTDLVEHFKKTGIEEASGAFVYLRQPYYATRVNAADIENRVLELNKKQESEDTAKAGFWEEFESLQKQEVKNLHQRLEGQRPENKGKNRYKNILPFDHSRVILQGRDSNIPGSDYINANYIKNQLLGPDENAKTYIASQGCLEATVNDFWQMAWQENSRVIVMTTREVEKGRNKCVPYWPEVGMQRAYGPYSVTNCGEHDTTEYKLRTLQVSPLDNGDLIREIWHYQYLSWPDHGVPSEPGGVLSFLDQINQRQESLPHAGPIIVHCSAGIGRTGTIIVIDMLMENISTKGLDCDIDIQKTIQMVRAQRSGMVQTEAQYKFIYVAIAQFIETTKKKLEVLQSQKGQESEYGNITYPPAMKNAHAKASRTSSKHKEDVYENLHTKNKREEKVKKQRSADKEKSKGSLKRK

Assay [15] concerns the target human Protein Phosphatase, Mg2+/Mn2+ Dependent 1A (PPM1A), PPM1A (gene 5494) (UniProt P35813). Description: NVS_ENZ_hPPM1A: NovaScreen (NVS) Enzymatic Assay for human Protein Phosphatase, Mg2+/Mn2+ Dependent 1A (PPM1A) (AID 2283198). An outline of the steps:
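Cell-free recombinant PPM1A phosphatase assay with fluorescent substrate, read 1 h after dosing by electrophoretic mobility shift. Chemicals screened in duplicate at 25 uM, then in concentration-response up to 50 uM; loss of activity versus DMSO.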

Assay [16] deals with human Phosphodiesterase 4A1 (PDE4A1), PDE4A (gene 5141) (UniProt P27815). In words: NVS_ENZ_hPDE4A1: NovaScreen (NVS) Enzymatic Assay for human Phosphodiesterase 4A1 (PDE4A1) (AID 2283191). The method in brief: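 Cell-free recombinant human PDE4A1 with fluorescent substrate; product separated by electrophoretic mobility shift, 1 h. Screened at 25 uM, then up to 50 uM in concentration-response; loss of signal fitted against DMSO.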

In assay [17] the target is human Protein Tyrosine Phosphatase Non-receptor Type 4 (PTPN4), PTPN4 (gene 5775) (UniProt P29074). In words: NVS_ENZ_hPTPN4: NovaScreen (NVS) Enzymatic Assay for human Protein Tyrosine Phosphatase Non-receptor Type 4 (PTPN4) (AID 2283208). The method in brief: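 Cell-free assay of PTPN4 expressed in Sf9 cells, using a fluorescent substrate with product separated by mobility shift; read 1.33 h after dosing. Single-point screen at 25 uM, then concentration-response up to 50 uM. Loss of signal relative to DMSO.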

In assay [18] the target is Serine/threonine-protein phosphatase PP1-alpha catalytic subunit (Homo sapiens) (UniProt P62136). Description: NVS_ENZ_hPPP1CA: NovaScreen (NVS) Enzymatic Assay for human Protein Phosphatase 1 Aatalytic subunit Alpha (PPP1CA) (AID 2283200). The method in brief:
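Recombinant enzyme activity read by fluorescence with electrophoretic mobility shift separating substrate from product, 1.33 h after dosing; loss of signal vs DMSO baseline. Primary screen in duplicate at 25 uM; actives retested in concentration-response up to 50 uM.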

In assay [19] the target is human Protein Tyrosine Phosphatase Non-receptor Type 1 (PTPN1), PTPN1 (gene 5770) (UniProt P18031). Description: NVS_ENZ_hPTPN1: NovaScreen (NVS) Enzymatic Assay for human Protein Tyrosine Phosphatase Non-receptor Type 1 (PTPN1) (AID 2283201). The method in brief: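 Cell-free fluorogenic-substrate activity assay on recombinant enzyme, read 1.33 h after dosing by fluorescence and electrophoretic mobility shift; loss of signal vs DMSO baseline. Primary screen in duplicate at 25 uM, hits then run in concentration-response up to 50 uM.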

Assay [20] deals with human Protein Tyrosine Phosphatase Receptor Type B (PTPRB), PTPRB (gene 5787) (UniProt P23467). Description: NVS_ENZ_hPTPRB: NovaScreen (NVS) Enzymatic Assay for human Protein Tyrosine Phosphatase Receptor Type B (PTPRB) (AID 2283211). An outline of the steps:
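Recombinant human PTPRB with a fluorescent substrate, product separated by electrophoretic mobility shift; read 1 h after dosing. Primary screen in duplicate at 25 uM; actives then retested in concentration series; loss of signal versus DMSO.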

SMILES strings stand for the structures. Results filed as inconclusive are left out. Active and inactive are the calls of the source. How the source made its calls: active means hit-call score of the fitted dose curve at least 0.9, where 1 is the maximum; inconclusive means response in the unintended direction; inactive means score below 0.9.

human Protein Tyrosine Phosphatase Non-receptor Type 9 (PTPN9), PTPN9 (gene 5780), sequence (P43378 whole entry, looked up): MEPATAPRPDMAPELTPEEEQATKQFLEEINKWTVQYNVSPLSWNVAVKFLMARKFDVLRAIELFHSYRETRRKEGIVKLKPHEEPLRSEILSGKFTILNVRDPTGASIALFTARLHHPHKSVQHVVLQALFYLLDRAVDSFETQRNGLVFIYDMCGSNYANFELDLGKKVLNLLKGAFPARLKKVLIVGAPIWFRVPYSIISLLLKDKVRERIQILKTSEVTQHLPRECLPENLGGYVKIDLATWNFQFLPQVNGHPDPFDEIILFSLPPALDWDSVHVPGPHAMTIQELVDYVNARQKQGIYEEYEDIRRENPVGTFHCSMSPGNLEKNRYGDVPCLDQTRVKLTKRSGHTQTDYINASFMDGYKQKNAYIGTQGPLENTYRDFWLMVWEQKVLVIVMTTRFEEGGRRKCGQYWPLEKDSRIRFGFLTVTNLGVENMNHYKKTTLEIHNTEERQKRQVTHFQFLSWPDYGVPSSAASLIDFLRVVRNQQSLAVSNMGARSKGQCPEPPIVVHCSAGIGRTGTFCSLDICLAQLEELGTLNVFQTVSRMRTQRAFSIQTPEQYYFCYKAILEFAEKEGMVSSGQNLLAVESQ
human Matrix Metalloproteinase-9 (MMP9), MMP9 (gene 4318), sequence (P14780 whole entry, looked up): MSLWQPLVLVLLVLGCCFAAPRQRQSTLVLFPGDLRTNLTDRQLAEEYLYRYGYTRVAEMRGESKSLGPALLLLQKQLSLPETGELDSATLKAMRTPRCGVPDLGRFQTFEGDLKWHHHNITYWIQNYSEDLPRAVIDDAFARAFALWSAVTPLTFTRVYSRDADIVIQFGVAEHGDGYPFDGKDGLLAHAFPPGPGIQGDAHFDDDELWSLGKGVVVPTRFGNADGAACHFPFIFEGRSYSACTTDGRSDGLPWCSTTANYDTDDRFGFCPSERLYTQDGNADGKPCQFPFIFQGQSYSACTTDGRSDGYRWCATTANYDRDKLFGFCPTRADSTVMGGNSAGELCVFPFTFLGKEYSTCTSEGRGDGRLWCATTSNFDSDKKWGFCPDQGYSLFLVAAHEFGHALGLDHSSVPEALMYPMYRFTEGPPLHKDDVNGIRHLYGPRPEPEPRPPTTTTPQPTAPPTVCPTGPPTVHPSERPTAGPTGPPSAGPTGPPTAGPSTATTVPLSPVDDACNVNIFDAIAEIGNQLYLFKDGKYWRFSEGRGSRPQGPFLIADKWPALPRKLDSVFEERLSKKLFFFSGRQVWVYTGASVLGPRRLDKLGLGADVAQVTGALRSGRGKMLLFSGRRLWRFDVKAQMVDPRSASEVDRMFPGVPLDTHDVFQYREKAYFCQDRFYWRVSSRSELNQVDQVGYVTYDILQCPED
human Mitogen- and Stress-activated Protein Kinase-1 (Msk1), RPS6KA5 (gene 9252), sequence (O75582 whole entry, looked up): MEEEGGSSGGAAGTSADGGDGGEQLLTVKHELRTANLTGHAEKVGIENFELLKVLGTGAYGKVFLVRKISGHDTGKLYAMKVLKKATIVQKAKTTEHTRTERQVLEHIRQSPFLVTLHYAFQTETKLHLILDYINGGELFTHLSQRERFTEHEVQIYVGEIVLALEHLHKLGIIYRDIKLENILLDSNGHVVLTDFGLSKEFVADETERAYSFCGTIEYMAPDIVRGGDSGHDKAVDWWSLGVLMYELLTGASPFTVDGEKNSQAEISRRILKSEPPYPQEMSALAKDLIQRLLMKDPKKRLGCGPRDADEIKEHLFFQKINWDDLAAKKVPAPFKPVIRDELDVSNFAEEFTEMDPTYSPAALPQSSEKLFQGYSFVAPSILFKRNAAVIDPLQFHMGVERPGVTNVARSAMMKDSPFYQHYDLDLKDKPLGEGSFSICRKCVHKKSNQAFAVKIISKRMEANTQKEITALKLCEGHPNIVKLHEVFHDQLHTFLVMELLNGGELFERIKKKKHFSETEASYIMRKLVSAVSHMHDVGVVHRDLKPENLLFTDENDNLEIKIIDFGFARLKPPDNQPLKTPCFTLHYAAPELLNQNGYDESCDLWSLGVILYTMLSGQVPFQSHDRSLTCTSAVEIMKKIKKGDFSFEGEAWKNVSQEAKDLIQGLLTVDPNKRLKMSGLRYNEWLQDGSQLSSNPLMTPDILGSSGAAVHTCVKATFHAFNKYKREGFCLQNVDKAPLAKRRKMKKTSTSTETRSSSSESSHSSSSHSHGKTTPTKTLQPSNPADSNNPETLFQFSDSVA

With `CCCc1cc(=O)[nH]c(=S)[nH]1`, the result in assay [1] and in assay [3] was inactive. For the same molecule, the AC50 in assay [2] was 8.66 µM (active).
With `Cc1nc(-c2ccc3c(c2)CCN(CCC2CCC(NC(=O)/C=C/c4ccc(F)cc4)CC2)CC3)no1` (stereo not drawn), the AC50 in assay [1] was 13.7 µM (active); in assay [4], 16.6 µM (active); in assay [6], 3.71 µM (active). Moreover, the outcome in assay [5], in assay [7] and in assay [8] was inactive.
For the molecule `NCCO`, the molecule was classed as inactive in [9], in [2], in assay [10], in [11], in [8] and in [12].
For `COc1cc(S(=O)(=O)O)c(C)cc1N=Nc1c(O)ccc2cc(S(=O)(=O)O)ccc12`, in assay [4], the AC50 was 19.2 µM (active).
Consider `CCc1c(C(=O)NN2CCCCC2)nn(-c2ccc(Cl)cc2Cl)c1-c1ccc(Br)cc1`, for which the molecule was called inactive in assay [9], in assay [5], in [7], in [11], in [8] and in assay [13]. The call in assay [14] was inactive. In assay [3], the AC50 was 0.0976 µM (active).
`CN[C@H]1CC[C@@H](c2ccc(Cl)c(Cl)c2)c2ccc(S(N)(=O)=O)cc21`: the outcome in assay [4] and in [15] was inactive.
Regarding `O=C(O)Cc1ccccc1Nc1c(Cl)cccc1Cl`, the result in [2] and in assay [14] was inactive.
Turning to `CC1=C(/C=C/C(C)=C/C=C/C(C)=C/CO)C(C)(C)CCC1`, the result in [9], in [16] and in assay [5] was inactive.
As for `CNC(=O)[C@H]1O[C@@H](n2cnc3c(NCc4cc(Cl)ccc4OCc4cc(C)no4)ncnc32)[C@H](O)[C@@H]1N`, the result in assay [4], in assay [10] and in [5] was inactive. Further, the AC50 in assay [2] is 8.35 µM (active).
`Cc1nc(C)nc(N2C[C@@H](C)N(c3ccnc([C@@H](C)O)n3)[C@@H](C)C2)n1`: the AC50 in [1] is 7.26 µM (active).
`COc1cc(C=O)ccc1O`: the half-maximal activity concentration (AC50) in [4] was 3.71 µM (active).
For the molecule `Nc1ccccc1N`, in [2], the molecule was classed as inactive. Besides, the AC50 in assay [5] was 18.1 µM (active); in [13], 9.86 µM (active).
Take `NS(=O)(=O)c1cc2c(cc1Cl)NCNS2(=O)=O`: the molecule was classed as inactive in assay [2] and in [13].
As to `CC(=O)Oc1ccccc1C(=O)O`, the outcome in assay [16] and in assay [5] was inactive.
Take `Cc1ccc2ncccc2c1`: the result in [1], in assay [11], in assay [17], in assay [13] and in [14] was inactive.
Consider `CCNc1cccc(C)c1`, for which the outcome in [2] was inactive.
`FC(F)(F)C(F)(F)C(F)(F)C(F)(F)C(F)(F)C(F)(F)CCI`: the molecule was classed as inactive in [9], in [10], in assay [18], in assay [19], in assay [8] and in assay [17]. For the same molecule, in assay [20], the result was inactive. Besides, the AC50 in assay [5] was 19.7 µM (active).

One may read the AC50 as the concentration at which the activity in the assay is half-maximal.
